From PubChem BioAssay (NCATS)
Results filed as inconclusive are left out. Calls of active or inactive are those of the source. Unless noted, calls follow the shape of the dose curve; as a rule, active = well fitted curve in the direction sought with a large enough effect; inconclusive = small, poorly fitted or top-dose-only effect, or another doubt; inactive = no such curve, though single readings can be large; an effect the other way counts as inactive or inconclusive.

Experiments:
[1] = target: Aldehyde dehydrogenase, mitochondrial (Homo sapiens) (UniProt P05091); assay: qHTS for Inhibitors of the Aldehyde Dehydrogenase Family (ALDH2) Validation screens (AID 2061302; active = well fitted inhibition curve with a large enough effect; title and protocol of this record describe different tests;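 also: plate controls were DMSO vehicle for no effect and maximal DPI positive control response for full effect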); conditions: ALDH inhibition qHTS; series mostly up to 42.6 µM
[2] = target: Retinaldehyde dehydrogenase 3 (Homo sapiens) (UniProt P47895); assay: qHTS for Inhibitors of the Aldehyde Dehydrogenase Family (ALDH1A3) Validation screen (AID 2061312); conditions: ALDH1A3 enzyme inhibition qHTS validation, fluorescence; series mostly up to 84.7 µM; also: nearly all actives have a fitted effect of over 45% in size; also: potency is read from the fitted curve at half-maximal effect
[3] = BET inhibitor-based combinations targeting novel dependencies in MECOM-rearranged (r) AML: OCI-AML3 cell line (AID 2202232); conditions: CellTiter-Glo luminescence, 48 h; Potency: OCI-AML3 viability; series mostly up to 46 µM; also: nearly all actives have a fitted effect of over 35% in size; also: potency is read from the fitted curve at half-maximal effect
Procedure, shortened: (§1)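 Cells were plated at 500 per well and exposed to an 11-point dose series of each drug for 48 hr. Viability was measured by CellTiter-Glo luminescence, normalized to DMSO and empty-well controls, and summarized as AUC and per-cell-line Z-AUC.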

[4] = BET inhibitor-based combinations targeting novel dependencies in MECOM-rearranged (r) AML: AML-191 cell line (AID 2202236; also: nearly all actives have a fitted effect of over 35% in size; also: potency is read from the fitted curve at half-maximal effect); conditions: AML-191 viability, CellTiter-Glo luminescence, 48 h; series mostly up to 46 µM
Procedure, shortened: as §1

[5] = BET inhibitor-based combinations targeting novel dependencies in MECOM-rearranged (r) AML: MV-4-11 cell line (AID 2202233); conditions: MV-4-11 AML viability, CellTiter-Glo luminescence, 48 h; series mostly up to 46 µM; also: nearly all actives have a fitted effect of over 45% in size; also: potency is read from the fitted curve at half-maximal effect
Procedure, shortened: (§2)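 Activity is given as area under the curve and as Z-AUC, mean-centred within each cell line. It comes from 11-point dose curves normalized to DMSO and empty wells. CellTiter-Glo luminescence was read after 48 hr drug exposure of 500 cells/well.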

[6] = BET inhibitor-based combinations targeting novel dependencies in MECOM-rearranged (r) AML: HNT-34 cell line (AID 2202234); conditions: HNT-34 AML viability, CellTiter-Glo luminescence, 48 h; series mostly up to 46 µM; also: nearly all actives have a fitted effect of over 35% in size; also: potency is read from the fitted curve at half-maximal effect
Procedure, shortened: as §2

[7] = BET inhibitor-based combinations targeting novel dependencies in MECOM-rearranged (r) AML: SET-2 cell line (AID 2202231); conditions: SET-2 AML cells viability, CellTiter-Glo luminescence, 48 h; viability: stronger effect = lower value, concentration not given here; also: nearly all actives have a fitted effect of over 35% in size; also: potency is read from the fitted curve at half-maximal effect;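 as to viability: plate controls were DMSO treated cells for no effect and wells without cells for full effect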
Procedure, shortened: as §1

[8] = BET inhibitor-based combinations targeting novel dependencies in MECOM-rearranged (r) AML: UCSD-AML1 cell line (AID 2202235); conditions: UCSD-AML1 AML cells viability, CellTiter-Glo, 48 h; series mostly up to 46 µM; also: nearly all actives have a fitted effect of over 40% in size; also: potency is read from the fitted curve at half-maximal effect
Procedure, shortened: as §2

[9] = BET inhibitor-based combinations targeting novel dependencies in MECOM-rearranged (r) AML: AML-194 cell line (AID 2202237; also: nearly all actives have a fitted effect of over 40% in size; also: potency is read from the fitted curve at half-maximal effect); conditions: AML-194 (MECOM-r AML) viability, CellTiter-Glo, 48 h; series mostly up to 46 µM
Procedure, shortened: as §1

[10] = target: Aldehyde dehydrogenase, mitochondrial (Homo sapiens) (UniProt P05091); assay: qHTS for Inhibitors of the Aldehyde Dehydrogenase Family (ALDH2) Confirmatory screens (AID 2061303; active = well fitted inhibition curve with a large enough effect; title and protocol of this record describe different tests; also: nearly all actives have a fitted effect of over 45% in size; also: potency is read from the fitted curve at half-maximal effect); conditions: ALDH inhibition qHTS; series mostly up to 45.4 µM
[11] = qHTS for Inhibitors of the Aldehyde Dehydrogenase Family (ALDH1A2, ALDH1A3, ALDH2, ALDH3A1) (AID 2061307); conditions: ALDH inhibition qHTS; series mostly up to 50.3 µM; also: nearly all actives have a fitted effect of over 50% in size
[12] = target: Aldehyde dehydrogenase, mitochondrial (Homo sapiens) (UniProt P05091); assay: qHTS for Inhibitors of the Aldehyde Dehydrogenase Family (ALDH2) Primary screen (AID 2061308); conditions: ALDH2 enzyme inhibition qHTS, 1536-well; series mostly up to 56 µM; also: nearly all actives have a fitted effect of over 55% in size; also: potency is read from the fitted curve at half-maximal effect
[13] = target: Retinaldehyde dehydrogenase 3 (Homo sapiens) (UniProt P47895); assay: qHTS for Inhibitors of the Aldehyde Dehydrogenase Family (ALDH1A3) Confirmatory screens (AID 2061311); conditions: ALDH inhibition qHTS; series mostly up to 46 µM; also: potency is read from the fitted curve at half-maximal effect; nearly all actives have a fitted effect of over 60% in size
[14] = target: Retinal dehydrogenase 2 (Homo sapiens) (UniProt O94788); assay: qHTS for Inhibitors of the Aldehyde Dehydrogenase Family (ALDH1A2) Confirmation screens (AID 2061314); conditions: ALDH1A2 enzyme inhibition qHTS confirmation; series mostly up to 45.9 µM; also: potency is read from the fitted curve at half-maximal effect; nearly all actives have a fitted effect of over 65% in size
[15] = target: Aldehyde dehydrogenase 1A1 (Homo sapiens) (UniProt P00352); assay: qHTS for Inhibitors of the Aldehyde Dehydrogenase Family (ALDH1A1) Confirmatory screens (AID 2061316); conditions: ALDH inhibition qHTS; series mostly up to 47.3 µM; also: potency is read from the fitted curve at half-maximal effect; nearly all actives have a fitted effect of over 65% in size

CN[C@H]1CC[C@@H](c2ccc(Cl)c(Cl)c2)c2ccccc21
inactive: Potency [1] | Potency [2]
active: Potency [3] 13200 nM | Potency [4] 18600 nM

O=C1c2ccccc2-c2n[nH]c3cccc1c23
inactive: Potency [1] | Potency [2]
active: Potency [3] 4680 nM | Potency [5] 3320 nM | Potency [6] 13200 nM

CC(=O)[C@]1(O)Cc2c(O)c3c(c(O)c2[C@@H](O[C@H]2C[C@H](N)[C@H](O)[C@H](C)O2)C1)C(=O)c1ccccc1C3=O
inactive: Potency [1]
active: Potency [7] 468 nM | Potency [3] 186 nM | Potency [5] 66.1 nM | Potency [6] 186 nM | Potency [8] 148 nM | Potency [4] 186 nM | Potency [9] 235 nM

Cn1c(=O)c2[nH]cnc2n(C)c1=O
inactive: Potency [1] | Potency [2] | viability [7] 117% | Potency [3] | Potency [5] | Potency [6] | Potency [4] | Potency [9]

COc1cc2c(c(OC)c1OC)-c1ccc(OC)c(=O)cc1[C@@H](NC(C)=O)CC2
inactive: Potency [1]
active: Potency [7] 66.1 nM | Potency [3] 29.5 nM | Potency [5] 37.2 nM | Potency [8] 41.7 nM | Potency [4] 33.2 nM

CCC1(C)CC(=O)NC1=O (stereo not drawn)
inactive: Potency [1] | Potency [2] | viability [7] 115% | Potency [3] | Potency [5] | Potency [6] | Potency [8] | Potency [4] | Potency [9]

CC(C)C(=O)Nc1ccc([N+](=O)[O-])c(C(F)(F)F)c1
inactive: Potency [1] | Potency [2] | viability [7] 93.1% | Potency [6] | Potency [8] | Potency [4] | Potency [9]

CCC1(c2ccccc2)C(=O)NCNC1=O
inactive: Potency [1] | Potency [2] | viability [7] 109% | Potency [3] | Potency [5] | Potency [6] | Potency [8] | Potency [4] | Potency [9]

CC(=O)OCC(CCn1cnc2cnc(N)nc21)COC(C)=O
inactive: Potency [1] | Potency [2] | viability [7] 121% | Potency [3] | Potency [5] | Potency [6] | Potency [8] | Potency [4] | Potency [9]

N[C@@H](Cc1c[nH]c2ccc(O)cc12)C(=O)O
inactive: Potency [1] | Potency [2] | viability [7] 98.1% | Potency [3] | Potency [5] | Potency [8] | Potency [4] | Potency [9]

C=C[C@H]1CN2CC[C@@H]1C[C@@H]2[C@@H](O)c1ccnc2ccc(OC)cc12
inactive: Potency [1] | Potency [2]

OCCN(CCO)c1nc(N2CCCCC2)c2nc(N(CCO)CCO)nc(N3CCCCC3)c2n1
inactive: Potency [1] | Potency [2] | Potency [8] | Potency [9]

CN1C2CCC1CC(OC(=O)C(CO)c1ccccc1)C2 (stereo not drawn)
inactive: Potency [1] | Potency [2] | viability [7] 89.7% | Potency [5] | Potency [6] | Potency [8] | Potency [4] | Potency [9]

C[C@]12CCC(=O)C=C1CC[C@@H]1[C@@H]2[C@@H](O)C[C@@]2(C)[C@H]1CC[C@]2(O)C(=O)CO
inactive: Potency [1] | Potency [2] | viability [7] 113% | Potency [3] | Potency [5] | Potency [8] | Potency [9]
active: Potency [4] 417 nM

O=c1[nH]cnc2[nH]ncc12
active: Potency [6] 1.3 nM
inactive: Potency [1] | Potency [2] | viability [7] 124% | Potency [3] | Potency [5] | Potency [8] | Potency [4] | Potency [9]

O=C(C1CCCCC1)N1CC(=O)N2CCc3ccccc3C2C1 (stereo not drawn)
inactive: Potency [1] | Potency [2] | viability [7] 120% | Potency [3] | Potency [5] | Potency [6] | Potency [8] | Potency [4]

NC1CONC1=O (stereo not drawn)
inactive: Potency [1] | Potency [2]

COc1ccc2c(c1)c(CC(=O)O)c(C)n2C(=O)c1ccc(Cl)cc1
inactive: Potency [1] | Potency [2] | viability [7] 114% | Potency [3] | Potency [5] | Potency [6] | Potency [8] | Potency [4]

O=c1c(-c2ccc(O)cc2)coc2cc(O)ccc12
active: Potency [5] 23500 nM | Potency [6] 16600 nM
inactive: Potency [1] | Potency [2] | viability [7] 112% | Potency [8] | Potency [9]

O=C1NC(=O)C(c2ccccc2)(c2ccccc2)N1
inactive: Potency [1] | Potency [2]

O=C1c2c(O)ccc(O)c2C(=O)c2c(NCCNCCO)ccc(NCCNCCO)c21
inactive: Potency [1]
active: Potency [7] 742 nM | Potency [3] 209 nM | Potency [5] 74.2 nM | Potency [6] 132 nM | Potency [8] 148 nM | Potency [9] 372 nM

CCN(CC)C(=O)c1ccc(O)c(OC)c1
inactive: Potency [1] | Potency [2]

CC(=O)c1cccc(NC(=O)CCS(=O)(=O)c2ccc3c(c2)n(C)c(=O)c(=O)n3C)c1
inactive: Potency [10]

Cc1nnc(-c2cc(-c3ccc(CO)cc3)ccn2)n1Cc1ccccc1
inactive: Potency [10]

CCN1CCN(c2ccc(Nc3ccc(-c4ccc(C(N)=O)cc4)n4ncnc34)cc2)CC1
inactive: Potency [10] | Potency [11] | Potency [12]

COc1nc2ccc(Br)cc2cc1[C@@H](c1ccccc1)[C@@](O)(CCN(C)C)c1cccc2ccccc12
active: Potency [10] 1270 nM | Potency [11] 896 nM | Potency [12] 708 nM | Potency [13] 8960 nM | Potency [2] 1260 nM | Potency [14] 1790 nM | Potency [15] 142 nM

CCCC(=O)Nc1cccc(-c2cn3c(C)csc3n2)c1
inactive: Potency [10]
